Assay results taken from the supplement of paper PMC6089552.
About 300 (9.4%) of roughly 3,200 compounds showed activity. This is one part of a sample in which actives are shown more often than they occur.

System: A673/TR/shEF
Assay: cell viability (LOESS-normalised, relative to median of negative controls) (log2 ratio); higher = more viable cells (less compound effect), active = hit call of the paper (over 3 MAD below the median)
Conditions: treatment time: 72 h
Summary of the method: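 For three days, A673/TR/shEF Ewing sarcoma cells in 384-well plates (1,500 per well) were treated with library compounds at two or more concentrations or with DMSO controls, after doxycycline had been added or withheld 24 h beforehand to induce EWS-FLI1 shRNA knockdown. Viability was read by CellTiter-Glo luminescence on an Envision reader. The data were LOESS-corrected per plate, divided by the median of negative controls and log2-transformed.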

[1] = 0.103 µM, library screen: screen3, EWS-FLI1 expression: high (no doxycycline)
[2] = 0.103 µM, library screen: screen3, EWS-FLI1 expression: low (doxycycline-induced shRNA knockdown)
[3] = 0.308 µM, library screen: screen3, EWS-FLI1 expression: high (no doxycycline)
[4] = 0.308 µM, library screen: screen3, EWS-FLI1 expression: low (doxycycline-induced shRNA knockdown)
[5] = 0.926 µM, library screen: screen3, EWS-FLI1 expression: high (no doxycycline)
[6] = 0.926 µM, library screen: screen3, EWS-FLI1 expression: low (doxycycline-induced shRNA knockdown)
[7] = 2.8 µM, library screen: screen3, EWS-FLI1 expression: high (no doxycycline)
[8] = 2.8 µM, library screen: screen3, EWS-FLI1 expression: low (doxycycline-induced shRNA knockdown)
[9] = 8.3 µM, library screen: screen3, EWS-FLI1 expression: high (no doxycycline)
[10] = 8.3 µM, library screen: screen3, EWS-FLI1 expression: low (doxycycline-induced shRNA knockdown)
[11] = 25 µM, library screen: screen3, EWS-FLI1 expression: high (no doxycycline)
[12] = 25 µM, library screen: screen3, EWS-FLI1 expression: low (doxycycline-induced shRNA knockdown)
[13] = 0.25 µM, library screen: screen1, EWS-FLI1 expression: high (no doxycycline)
[14] = 0.25 µM, library screen: screen1, EWS-FLI1 expression: low (doxycycline-induced shRNA knockdown)
[15] = 2.5 µM, library screen: screen1, EWS-FLI1 expression: high (no doxycycline)
[16] = 2.5 µM, library screen: screen1, EWS-FLI1 expression: low (doxycycline-induced shRNA knockdown)
[17] = 0.25 µM, library screen: screen2, EWS-FLI1 expression: high (no doxycycline)
[18] = 0.25 µM, library screen: screen2, EWS-FLI1 expression: low (doxycycline-induced shRNA knockdown)
[19] = 2.5 µM, library screen: screen2, EWS-FLI1 expression: high (no doxycycline)
[20] = 2.5 µM, library screen: screen2, EWS-FLI1 expression: low (doxycycline-induced shRNA knockdown)

Measured: cell viability (log2)

CCC1=C(C)CN(C(=O)NCCc2ccc(S(=O)(=O)NC(=O)NC3CCC(C)CC3)cc2)C1=O (stereo unspecified)
inactive: [1] 0.065 | [2] 0.0619 | [3] -0.018 | [4] 0.0454 | [5] -0.0554 | [6] -0.00949 | [7] 0.0264 | [8] -0.0201 | [9] -0.0146 | [10] -0.0784
active: [11] -0.481 | [12] -0.408

CC1(C)[C@@H](O[C@@H]2O[C@H](C(=O)O)[C@@H](O)[C@H](O)[C@H]2O[C@@H]2O[C@H](C(=O)O)[C@@H](O)[C@H](O)[C@H]2O)CC[C@]2(C)[C@H]3C(=O)C=C4[C@@H]5C[C@@](C)(C(=O)O)CC[C@]5(C)CC[C@@]4(C)[C@]3(C)CC[C@@H]12
inactive: [13] 0.061 | [14] 0.0758 | [15] 0.126 | [16] 0.123

NC[C@@H]1O[C@H](O[C@@H]2[C@@H](CO)OC(O[C@H]3C(O[C@H]4O[C@H](CO)[C@@H](O)[C@H](O)[C@H]4N)[C@@H](N)C[C@@H](N)[C@@H]3O)[C@@H]2O)[C@H](N)[C@@H](O)[C@@H]1O (stereo partly specified)
inactive: [13] 0.0774 | [14] 0.116 | [17] 0.171 | [18] 0.0601 | [15] 0.0937 | [16] 0.0802 | [19] 0.19 | [20] 0.0499

COc1ccc(OC)c(CN2CCN(Cc3ccc(F)cc3)CC2)c1
inactive: [13] 0.102 | [14] 0.0528 | [15] 0.106 | [16] -0.00941

CN1CCN(CCOc2cc(OC3CCOCC3)c3c(Nc4c(Cl)ccc5c4OCO5)ncnc3c2)CC1
inactive: [1] 0.0216 | [2] 0.122 | [3] -0.0387 | [4] 0.0239 | [5] -0.075 | [6] 0.0267 | [7] -0.153 | [8] -0.0864
active: [9] -0.339 | [10] -0.15 | [11] -0.476 | [12] -0.808

C[C@@H]1O[C@H](OC[C@H]2O[C@@H](Oc3c(-c4ccc(O)c(O)c4)oc4cc(O)cc(O)c4c3=O)[C@H](O)[C@@H](O)[C@@H]2O)[C@H](O)[C@H](O)[C@H]1O
inactive: [13] -0.0111 | [14] 0.0513 | [15] 0.125 | [16] 0.094

C[C@H](CCC(=O)O)[C@H]1CC[C@H]2[C@@H]3C(O)CC4=CC(=O)CC[C@]4(C)[C@H]3CC[C@]12C (stereo partly specified)
inactive: [13] 0.0418 | [14] -0.00533 | [15] 0.162 | [16] -0.0526

C[n+]1c2cc(N)ccc2cc2ccc(N)cc21
active: [19] -0.404 | 25 µM, library screen: screen2, EWS-FLI1 expression: high (no doxycycline) -4.23 | 25 µM, library screen: screen2, EWS-FLI1 expression: low (doxycycline-induced shRNA knockdown) -2.18
inactive: 0.025 µM, library screen: screen2, EWS-FLI1 expression: high (no doxycycline) 0.0847 | 0.025 µM, library screen: screen2, EWS-FLI1 expression: low (doxycycline-induced shRNA knockdown) 0.099 | [13] 0.0872 | [14] 0.141 | [17] 0.0533 | [18] 0.0413 | [15] 0.0728 | [16] 0.101 | [20] -0.0252

CCCCN1CCC(COC(=O)c2cc(Cl)c(N)c3c2OCCO3)CC1
active: [17] -0.151
inactive: [18] -0.0248 | [19] 0.148 | [20] 0.108

CC[C@H](/C=C/[C@@H](C)[C@H]1CC[C@H]2[C@@H]3CCC4=CC(=O)CC[C@]4(C)[C@H]3CC[C@]12C)C(C)C
inactive: [13] 0.0678 | [14] 0.0569 | [15] 0.0668 | [16] -0.0817

COC(=O)[C@H]1[C@H]2C[C@H]3c4[nH]c5cc(OC)ccc5c4CCN3C[C@H]2C[C@@H](OC(=O)c2cc(OC)c(OC)c(OC)c2)[C@@H]1OC
inactive: [13] 0.121 | [14] 0.17 | [15] 0.195 | [16] 0.313

COc1ccc2c(c1)[C@@]1(C)CCC(=O)C[C@H]1CC2
inactive: [13] 0.0614 | [14] 0.0537 | [15] 0.105 | [16] 0.0269

Clc1ccc(C(c2ccc(Cl)cc2)n2cc[n+](CC(OCc3ccc(Cl)cc3Cl)c3ccc(Cl)cc3Cl)c2)cc1 (stereo unspecified)
inactive: [17] 0.138 | [18] 0.0728 | [19] 0.0573 | [20] 0.0822

COc1ccccc1N1CCN(CCCCNS(=O)(=O)c2cccc3c(N(C)C)cccc23)CC1
inactive: [17] 0.171 | [18] 0.0777 | [19] 0.0423 | [20] 0.0929

NCCCCNS(=O)(=O)c1cccc2c(Cl)cccc12
inactive: [18] 0.0648 | [19] 0.0418 | [20] 0.0582
active: [17] -0.151

NCCCCCCNS(=O)(=O)c1cccc2c(Cl)cccc12
inactive: [13] 0.066 | [14] 0.0556 | [17] 0.156 | [18] 0.0625 | [15] 0.0432 | [16] 0.0443 | [19] 0.141 | [20] 0.102
